{"source": "PubChem BioAssay (EPA / NIEHS)", "note": "Calls of active or inactive are those of the source. Rule for the calls: active = hit-call score of the fitted dose curve at least 0.9, where 1 is the maximum; inactive = score below 0.9."}
{"read-out": "CYP2C8 (gene 1558)", "assay": "LTEA_HepaRG_CYP2C8: Life Technologies and Expression Analysis (LTEA) Assay for CYP2C8 using HepaRG (AID 2283483)", "settings": "mRNA level, 48 h; actives raise or lower the signal", "procedure": "LTEA_HepaRG is a cell based, multiplexed-readout assay that uses HepaRG, a human liver cell line, with measurements taken at 48 hours after chemical dosing on a 96-well plate.LTEA_HepaRG_CYP2C8 is one of 102 assay component(s) measured in the LTEA HepaRG cell culture assay. It is a marker of NR mediated metabolism.Data from the assay component LTEA_HepaRG_CYP2C8 was analyzed into 1 endpoint. This assay endpoint, LTEA_HepaRG_CYP2C8, was analyzed with bidirectional fitting relative to DMSO as the negative control and baseline of activity. Using a type of inducible reporter, measures of mRNA induction for gain or loss-of-signal activity can be used to understand regulation of transcription factor activity. To generalize the intended target to other relatable targets, this assay endpoint is annotated to the cyp intended target family, where the subfamily is xenobiotic metabolism.\nA total of 1060 chemcials from the ToxCast library were tested in eight-point concentration-response experiments. Cell culture and cytotoxicity assays were conducted at Thermo Fisher Scientific's Custom Services facility (Madison, WI). A single lot of human HepaRG cells (Thermo Fisher Scientific, Frederick, MD) was used for the cell culture experiments. 96-well format collagen type I coated plates of human HepaRG cells were prepared using established methods. Briefly, cryopreserved HepaRG cells were thawed, plated at a density of approximately 100,000 cells/well in HepaRG Thaw, Plate, and General Purpose media (HPRG770, Thermo Fisher Scientific), and incubated for 48 hours. 0.5% DMSO was selected as vehicle control to balance the requisite need of DMSO in HepaRG cultures to maintain differentiation (for example, baseline metabolism, proportions of hepatocytes vs. cholangiocytes), while enabling further hepatic receptor pathway activation (for example, PXR and CAR) in response to chemical exposure. 48 hours after plating, the culture medium was replaced with HepaRG Serum-Free Incudtion Media. Cells were exposed to each test chemical in duplicate and maintained in CO2 incubators for another 48 hours. Chemical plates were thawed to room temperature and 200x concentrations of treatment groups were prepared. 8-point conentration-reponse curves were made with the highest exposure at 100 uM, followed by half-log dilutions, all in 0.5% DMSO. Each test plate contained variouse controls, induction positive controls (1mM phenobarbital), cytotoxicity positive controls ([…] aflatoxin B1), vehicle controls (0.5% DMSO), and total lysis controls (0.5% DMSO). Cell morphology images were taken using an Essen IncuCyte FLR automated microscope, with six 96-well plates imaged in about 24 minutes. Images were captured and exported and JPEG files. Spent culture media was transfered to black-well plates for the LDH assay, and remaining media was sorted at -80 C for later use. Cells were treated with RLT buffer and frozen until shipped for gene expression analysis. Total RNA was isolated from the cell suspension in 75 uL of Buffer RLT (Qiagen, Germantown, MD 20874) by Quintiles/Expression Analysis (Durham, NC) using a custom isolation procedure. Total RNA from each plate well was transferred to a preamplification plate. Fluidigm's 96.96 Dynamic ArrayTM (Fluidigm, Amsterdam, the Netherlands) technology was used for gene expression analyses by quantitative reverse transcription polymerase chain reaction (qRT-PCR, performed by Quintiles/Expression Analysis, Durham, NC)89. Standard TaqManTM Assays (Applied Biosystems/ThermoFisher Scientific, Foster City, CA) were used to assess the expression of 93 genes selected based on their selectivity and sensitivity to important hepatic receptors known to be modulated by environmental chemicals; importance in human hepatocyte functionality; and hepatotoxicity. […]"}
{"compound": "O=c1c(-c2ccc(O)cc2)coc2cc(O)ccc12", "outcome": "inactive"}
{"compound": "ClC1=C(Cl)C(Cl)(Cl)C(Cl)=C1Cl", "outcome": "inactive"}
{"compound": "C=C(C)C(=O)OCCC(F)(F)C(F)(F)C(F)(F)C(F)(F)C(F)(F)C(F)(F)F", "outcome": "inactive"}
{"compound": "OC1CCCCC1", "outcome": "inactive"}
{"compound": "N#C[C@@H]1CC(F)(F)CN1C(=O)CNC1CC2CCC(C1)N2c1ncccn1", "note": "(stereo not given in full)", "outcome": "inactive"}
{"compound": "Cc1cc(C)c(O)c(C)c1", "AC50": "5.03 µM (active)"}
{"compound": "CCCCCCCCOC(=O)CCCCCCCCC(=O)OCCCCCCCC", "outcome": "inactive"}
{"compound": "COC(=O)CCCCC(=O)OC", "outcome": "inactive"}
{"compound": "CC[C@H](c1ccc(O)cc1)[C@@H](CC)c1ccc(O)cc1", "outcome": "inactive"}
{"compound": "CCCCCCCCCCCCc1ccccc1S(=O)(=O)O", "AC50": "82.3 µM (active)"}
{"compound": "CC(C)(C)c1ccc(O)c(C(C)(C)C)c1", "outcome": "inactive"}
{"compound": "Cc1oc(-c2ccccc2)nc1CCOc1ccc(C[C@H](Nc2ccccc2C(=O)c2ccccc2)C(=O)O)cc1", "AC50": "25.2 µM (active)"}
{"compound": "CC(C)CCCCCCOC(=O)CCCCC(=O)OCCCCCCC(C)C", "outcome": "inactive"}
{"compound": "CCCCC(CC)COC(=O)CCCCC(=O)OCc1ccccc1", "note": "(stereo not given)", "outcome": "inactive"}
{"compound": "CN1CCN(c2ccccc2/C=C2\\SCCN(c3ccc(Cl)c(Cl)c3)C2=O)CC1", "outcome": "inactive"}
{"compound": "CCCOc1sc(C(=O)N2CCC(c3cc(CN)ccc3F)CC2)c(C)c1Br", "outcome": "inactive"}
{"compound": "CCCCCCCCCCCCCCCS(=O)(=O)Oc1ccccc1", "AC50": "7.61 µM (active)"}
{"compound": "Oc1cccc(O)c1", "outcome": "inactive"}
{"compound": "CCOC(=O)CC(O)(CC(=O)OCC)C(=O)OCC", "outcome": "inactive"}
{"compound": "COc1ccc([N+](=O)[O-])cc1N", "outcome": "inactive"}
{"compound": "CCC(=C(c1ccc(O)cc1)c1ccc(OCCN(C)C)cc1)c1ccccc1", "AC50": "2.39 µM (active)"}
{"compound": "CN(C)C=O", "outcome": "inactive"}
{"compound": "c1ccc2c(c1)ccc1ccccc12", "AC50": "12.7 µM (active)"}
{"compound": "OCCC(F)(F)C(F)(F)C(F)(F)C(F)(F)C(F)(F)C(F)(F)F", "outcome": "inactive"}
{"compound": "CCCCCCCC(=O)O", "outcome": "inactive"}
{"compound": "CCCCCCCCC(=O)O", "outcome": "inactive"}
{"compound": "CCC(C)(C)C1CCC(O)CC1", "note": "(stereo not given)", "outcome": "inactive"}
{"compound": "CC[C@H](C)[C@@H](C(=O)O)n1sc2ccccc2c1=O", "outcome": "inactive"}
{"compound": "CN1CCC[C@H]1c1cccnc1", "outcome": "inactive"}
{"compound": "C#C[C@]1(O)CC[C@H]2[C@@H]3CCC4=CC(=O)CC[C@@H]4[C@H]3CC[C@@]21C", "AC50": "6.29 µM (active)"}
{"compound": "O=C(OCCOCCOC(=O)c1ccccc1)c1ccccc1", "outcome": "inactive"}
{"compound": "CCCOC(=O)c1ccc(O)cc1", "outcome": "inactive"}
{"compound": "CCCCCCC(=O)O", "outcome": "inactive"}
{"compound": "Cc1cc(CCN2CCN(c3nsc4ccccc34)CC2)cc2c1NC(=O)CC2(C)C", "AC50": "82.5 µM (active)"}
{"compound": "CC(C)(C)c1cc(C(C)(C)C)c(O)c(C(C)(C)C)c1", "outcome": "inactive"}
{"compound": "CC(C)(C)CC(C)(C)c1ccc(O)c(-n2nc3ccccc3n2)c1", "outcome": "inactive"}
{"compound": "CC#C[C@]1(O)CC[C@H]2[C@@H]3CCC4=CC(=O)CCC4=C3[C@@H](c3ccc(N(C)C)cc3)C[C@@]21C", "AC50": "28 µM (active)"}
{"compound": "CCCCC(CC)COC(=O)CCCCC(=O)OCC(CC)CCCC", "note": "(stereo not given)", "outcome": "inactive"}
{"compound": "Nc1cccc2c(N)cccc12", "outcome": "inactive"}
{"compound": "COCC(C)O", "note": "(stereo not given)", "outcome": "inactive"}
